PubChem BioAssay (Tox21)
Where “and” joins values, the source holds several entries; their conditions need not be identical. Equal values may be shown once. Inconclusive results are not listed. A number with no mark means an inactive call. Calls of active or inactive are those of the source. Calls come from the whole dose curve.

Biological target: 5-hydroxytryptamine receptor 2A (Homo sapiens) (UniProt P28223)
Assay: 5-hydroxytryptamine receptor 2A (HTR2A) small molecule agonists, cell-based qHTS assay (AID 1963587); note: nearly all actives have a fitted effect of over 30% in size
Details: HTR2A-CHO cells, calcium flux fluorescence, agonist mode; series mostly up to 76.8 µM; activation: at the top concentration
Excerpt: National Center for Advancing Translational Sciences [NCATS]
Division of Preclinical Innovation [DPI]
U.S. Environmental Protection Agency [EPA]
National Institutes of Environmental Health Sciences [NIEHS]
National Toxicology Program [NTP]
U.S. Food and Drug Administration [FDA]
The HTR2A receptor is a subtype of the 5-HT2 receptor that belongs to the serotonin receptor family and is a G protein-coupled receptor (GPCR). The HTR2A-CHO cell line stably expressing human 5-hydroxytryptamine receptor 2A (HTR2A) can be used for screening agonists of interactions between 5-HT2 and its ligands. The HTR2A-CHO calcium flux assay is a homogeneous fluorescence-based assay for detecting the intracellular calcium level using FDSS kinetic plate reader system.
HTR2A-CHO cells were dispensed at 2000 cells/3uL/well in 1536-well black-clear bottom plates using a Multidrop Dispenser. After the assay plates were incubated at a 37 C/5% CO2 incubator for 18 h, 3 uL of Dye Loading Buffer was transferred to the assay plate by a Flying Reagent Dispenser. The assay plates were incubated at 37 C for 1h. For agonist mode, 23 nL of compounds dissolved in DMSO, positive controls or DMSO only was transferred to the assay plate by a pin tool. The fluorescence intensity in the plates was measured using FDSS 7000EX kinetic plate reader for 2 min at 1 sec intervals.
% is set by controls: 0 for no effect and ±100 for the full control effect; potency is the fitted concentration of half-maximal effect.

5-hydroxytryptamine receptor 2A (Homo sapiens), sequence (P28223 whole entry, looked up): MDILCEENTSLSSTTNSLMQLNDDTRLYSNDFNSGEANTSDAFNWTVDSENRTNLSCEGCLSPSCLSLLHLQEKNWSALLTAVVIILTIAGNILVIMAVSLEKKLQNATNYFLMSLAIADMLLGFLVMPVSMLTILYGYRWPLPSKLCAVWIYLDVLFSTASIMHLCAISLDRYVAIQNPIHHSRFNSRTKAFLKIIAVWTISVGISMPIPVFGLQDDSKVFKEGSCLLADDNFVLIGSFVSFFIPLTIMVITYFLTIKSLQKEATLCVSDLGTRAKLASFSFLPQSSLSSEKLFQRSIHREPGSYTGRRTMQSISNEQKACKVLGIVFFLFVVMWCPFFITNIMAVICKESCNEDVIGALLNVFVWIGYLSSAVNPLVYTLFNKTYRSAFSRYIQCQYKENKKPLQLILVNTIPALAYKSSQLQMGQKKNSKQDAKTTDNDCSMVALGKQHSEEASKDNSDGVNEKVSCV

Point of comparison: `O=c1oc2cc(O)ccc2c2oc3cc(O)ccc3c12`, “activation” value 1.78%. Against it:
- O=C1NC(=O)c2cccc3cccc1c23 — lower, -0.84%
- C=CC(=C)CCC=C(C)C — lower, 1.42%
- CC(CC=O)c1ccccc1 (stereo not given) — lower, 0.376%
- C=CC(=O)OCCn1c(=O)n(CCOC(=O)C=C)c(=O)n(CCOC(=O)C=C)c1=O — higher, 2.74%
- CCCCCCOc1ccc(O)cc1 — lower, -9.17%
- CC(C)c1ccc2ncccc2c1 — lower, -14.1%
- CC(=O)NC1(c2cccc(F)c2)CCN(CC[C@@]2(c3ccc(Cl)c(Cl)c3)CN(c3ccccc3)C(=O)CO2)CC1 — higher, 17.9%
- O=C(O)C1(C(=O)Nc2ccc(Cl)cc2Cl)CC1 — lower, 0.455%
- OCCC1CCCCN1 (stereo not given) — lower, -0.228%
- Cc1cc2c(cc1C(F)(F)F)N(C(=O)Nc1ccc(Oc3cccnc3C)nc1)CC2 — higher, 3.79%
- COC(=O)NCCC[Si](OC)(OC)OC — lower, -3.48%
- O=[N+]([O-])c1ccc2ncccc2c1 — lower, 0.842%
- CCC(C)C(C)=O (stereo not given) — higher, 4.49%
- O=c1[nH]c2ccc(S(=O)CCN3CCC(Cc4ccc(F)cc4)CC3)cc2o1 (stereo not given) — lower, -1.62%
- Nc1ccc(F)cc1F — lower, -0.624%
- CC(C)COC(=O)CC(C(=O)OCC(C)C)S(=O)(=O)O (stereo not given) — lower, 0.958%
- FC(F)(Cl)C(F)(Cl)Cl — higher, 3.55%
- C=CC(C)(CCC=C(C)C)OC(=O)CC(C)C (stereo not given) — lower, -0.253%
- C=CC(C)(C)CC(=O)OC — lower, 1.09%
- CC(C)(N)C#N — lower, 1.01%
- C=Cc1ccc(OC(C)=O)cc1 — lower, -3.27%
- CC(C)=CCCC(C)CCOC=O (stereo not given) — lower, -3.88%
- O=C1CCCN1C1CCCCC1 — lower, -3.99%
- CCCCCCCCCC(C)C=O (stereo not given) — lower, -12.3%
- O=[N+]([O-])c1ccc(NCCO)c(OCCO)c1 — higher, 5.94%

Point of comparison: `N[C@@H](CCC(=O)N[C@@H](CS)C(=O)NCC(=O)O)C(=O)O`, activation 2.78% [at 15.9 µM]. Against it:
- C=C/C=C/C=C/CCCCC — lower, -2.6% [at 15.9 µM]

Point of comparison: `CCc1cccc2c(CCO)c[nH]c12`, “activation” value -0.0226% [at 35.6 µM]. Against it:
- CC(C)=CCNc1ncnc2c1ncn2[C@@H]1O[C@H](CO)[C@@H](O)[C@H]1O — lower, -1.83% [at 35.6 µM]
- NS(=O)(=O)c1ccc(C(=O)O)cc1 — lower, -0.858% [at 35.6 µM]
- C#CCN(C)CCCOc1ccc(Cl)cc1Cl — higher, 12% [at 35.6 µM]
- C[C@@H](N)C(=O)O — higher, 1.95% [at 35.6 µM]
- COc1cc(C)nc(-n2nc(C)cc2OC)n1 — higher, 3.43% [at 35.6 µM]
- Cc1cccc(C)c1NC(=O)CN(CC(=O)O)CC(=O)O — higher, 12.7% [at 35.6 µM]
- C=Cc1c(C)c2cc3[nH]c(cc4nc(cc5nc(cc1[nH]2)C(C)=C5CCC(=O)O)C(CCC(=O)O)=C4C)c(C)c3C=C — higher, 0.532% [at 35.6 µM]
- CCCc1nc(C)c2c(=O)[nH]c(-c3cc(S(=O)(=O)N4CCN(CC)CC4)ccc3OCC)nn12 — lower, -0.685% [at 35.6 µM]
- CO[C@@]1(NC(=O)Cc2cccs2)C(=O)N2C(C(=O)O)=C(COC(N)=O)CS[C@@H]21 — lower, -0.726% [at 35.6 µM]

With `CCN(CC)CCCC(C)Nc1ccnc2cc(Cl)ccc12` (stereo not given) the activation was -0.411% [at 7.02 µM] and 1.58% [at 15.9 µM].

`c1ccc2c(c1)-c1ccc3ccc4cccc5cc-2c1c3c45` was tested, and the Potency was 10.7 µM (active).
